From PubChem BioAssay (NCI)
This is part of a sample that, as a whole, favours compounds with a hit. Of some 83,000 tested, about 20% had one in any assay.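 A percent growth of 40 corresponds to 60% growth inhibition; 0 means no net growth; -100 means all cells died. Active threshold: below 10.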 Values without a mark were called inactive. Active and inactive are the calls of the source.

Each molecule was assayed on HL-60(TB) leukemia (assay: NCI-60 one-dose screen, 48 h (100 = growth as untreated, 0 = no growth, -100 = all killed)). Conditions: 10 µM unless noted.

Row | Compound | growth
1 | c1ccc(CNc2ncnc3ccc(-c4cnc5[nH]ncc5c4)cc23)cc1 | 63.8%
2 | CC(C)(C)CC(C)(C)n1nnnc1C(Nc1ccccc1)c1cc2cccc3ccc4cccc1c4c32 (stereo unspecified) | 101%
3 | COc1ccc(-c2nnc(SCc3ccc(O)c4ncccc34)n2-c2ccccc2)cc1 | 10.9%
4 | COc1ccc(S(=O)(=O)NCCCNc2nccc(-c3[nH]c(-c4ccccc4)nc3-c3ccc(Cl)c(O)c3)n2)cc1 | 43.2%
5 | COC(=O)[C@@H](Cc1c[nH]c2ccccc12)NC(=O)CCCCOc1cc(O)c2c(=O)cc(-c3ccccc3)oc2c1 | 84.1%
6 | O=C1c2ccccc2C23C(=C(c4cncnc4)c4ccccc42)CCCN13 (stereo unspecified) | 112%
7 | C#C[C@]1(O)CC[C@H]2[C@@H]3CC=C4c5sc(-c6cccc(F)c6)nc5CC[C@]4(C)[C@H]3CC[C@@]21C | 79.6%
8 | NS(=O)(=O)c1ccc(-n2cc(CN3CCCCC3)nn2)cc1 | 101%
9 | O=C(C[n+]1ccnc2ccccc21)c1ccc(O)c(O)c1 | -24.7% (active)
10 | CN1CCN(c2nc(-c3csc(-c4ccncc4)n3)cc3ccccc23)CC1 | 32.2%
11 | COc1ccc(OC)c([C@H]2c3[nH]c4ccccc4c3C[C@H]3C(=O)N(CCCCCCC(=O)NO)CC(=O)N23)c1 | 91.1%
12 | CCc1cccc2c3c(sc12)C(c1ccc(Cl)cc1)C(C#N)=C(/N=C/c1ccc(Cl)cc1)O3 (stereo unspecified) | -6.78% (active)
13 | O=C(Nc1ccc(Cl)cc1)Nc1nc2ccc([N+](=O)[O-])cc2s1 | -51% (active)
14 | COc1ccc(N)cc1C(=O)Nc1cccc(-c2cc(=O)c3c(OC)c(OC)c(OC)cc3o2)c1 | 58.1%
15 | Cc1nn(-c2ccccc2)cc1/C=N/Nc1nc(Nc2ccccc2)nc(Nc2ccc(S(N)(=O)=O)cc2)n1 | 4% (active)
16 | O=C1NC(=C(Cl)Cl)/C(=N/S(=O)(=O)N2CCCCC2CC2(C(F)(F)F)N=N2)N1 (stereo unspecified) | 1.49% (active)
17 | N#C/C(=C\c1ccc(-c2ccc(F)cc2)o1)C(=O)Nc1ncc(Cc2ccc(Cl)cc2Cl)s1 | 22.5%
18 | COc1cc(OC)c(S(N)(=O)=O)cc1C(=O)/C=C/c1ccccc1 | 5.25% (active)

Row | Compound | growth
19 | Cc1ccc(C2=Nn3c(nnc3-c3ccccc3)SC2)cc1 | 7.74% (active)
20 | COc1ccccc1Cn1cc(C#N)c(N)c1C(=O)c1ccc(Br)cc1 | 92.8%
21 | CC(=O)N(O)CCCCCNC(=O)CCC(=O)N(O)CCCCCNC(=O)CCC(=O)N(O)CCCCCN(CCCCCCCCCC[P+](c1ccccc1)(c1ccccc1)c1ccccc1)CCCCCCCCCC[P+](c1ccccc1)(c1ccccc1)c1ccccc1 | -25.7% (active)
22 | CN1CCN(c2ccc(Nc3nc(NCCCNS(=O)(=O)c4cccc5ccccc45)c4sccc4n3)cc2)CC1 | -45.2% (active)
23 | N/C(=N\OC(=O)CSc1nc2ccccc2s1)c1ccc2ccccc2c1 | 105%
24 | N#Cc1c(-c2ccccc2)cc(-c2c[nH]c3ccccc23)nc1-c1c[nH]c2ccccc12 | 104%
25 | CCOC(=O)c1c(NC(=O)c2ccc(F)cc2F)sc2c1CCC(=O)C2 | 91.9%
26 | O=C(NCCn1ccnc1)c1ccc(-c2nc3ccc4[nH]ncc4c3c3c2CCCC3)cc1 | 76.9%
27 | Cn1cc(-c2nn3cc(-c4ccncc4)nc3s2)c2cc(Cl)ccc21 | -16% (active)
28 | COc1cc(C(C)=C(c2ccc(OCCN(C)C)cc2)c2ccc(OCCN(C)C)cc2)ccc1F | 105%
29 | NC(N)=Nc1ccc(Oc2cccc(Nc3cccc(C(F)(F)F)c3)c2)cn1 | -64.4% (active)
30 | NC(N)=Nc1ccc(Oc2ccc(Nc3ccc(Cl)c(C(F)(F)F)c3)cc2)cc1 | -33.8% (active)
31 | O=C(Nc1ccc(F)cc1)c1cc(-c2ccc(F)cc2F)ccc1O | 0.532% (active)
32 | COc1cc2nc(-c3ccc(Cl)cc3)cc(OCCCNCC3CCCO3)c2cc1OC (stereo unspecified) | 32.1%
33 | Cc1csc(/N=C(N)/N=C(\N)c2cccnc2)n1 | 65.9%
34 | Cc1[nH]c(C(=O)Nc2ccccc2OCc2cccc(C(=O)N3CCC[C@@H](N)C3)c2)c(Cl)c1Cl | -67.7% (active)
35 | CN1c2ccccc2Sc2cc(C=C(C#N)C#N)ccc21 | 92.6%
36 | COc1ccc(/C=N/Nc2nc(Nc3ccccc3)nc(Nc3ccc(S(N)(=O)=O)cc3)n2)cc1 | 83.8%
